PubChem BioAssay (NCATS)
Results filed as inconclusive are left out. Calls of active or inactive are those of the source. The call rests on the fitted dose curve; in most records, active means well fitted inhibition curve with a large enough effect; inconclusive means small, poorly fitted or top-dose-only effect; inactive means flat fitted curve, though single readings scatter.

How the values were obtained:
[1] = qHTS profiling for inhibitors of Plasmodium falciparum proliferation (AID 504749);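 on activity, negative = inhibition: 0% = DMSO vehicle and full inhibition = artemisinin control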; on all read-outs here: nearly all actives have a fitted effect of over 60% in size; conditions: P. falciparum in erythrocytes, SYBR Green DNA, 72 h; for activity, negative = inhibition: at 28.7 µM (top of the series)
How it was run: (§1)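 Infected RBCs, 0.3% parasitemia/2.5% Hct final; cpd 72 h, 37 C, 5% CO2; lysis buffer with saponin/triton/SYBR Green I, o/n RT dark; FI 485/535; norm. to artemisinin (0.29 uM) and DMSO.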

3D7 = experiment: as above; conditions: P. falciparum in erythrocytes, SYBR Green DNA, 72 h; series mostly up to 28.7 µM
How it was run: as §1

AA1029 = experiment: as above; conditions: P. falciparum in erythrocytes, SYBR Green DNA, 72 h; series mostly up to 28.7 µM
How it was run: as §1

AS120 = experiment: as above; conditions: P. falciparum in erythrocytes, SYBR Green DNA, 72 h; series mostly up to 28.7 µM
How it was run: as §1

ATS189 = experiment: as above; conditions: P. falciparum in erythrocytes, SYBR Green DNA, 72 h; series mostly up to 28.7 µM
How it was run: as §1

ATS95 = experiment: as above; conditions: P. falciparum in erythrocytes, SYBR Green DNA, 72 h; series mostly up to 28.7 µM
How it was run: as §1

C2A = experiment: as above; conditions: P. falciparum in erythrocytes, SYBR Green DNA, 72 h; series mostly up to 28.7 µM
How it was run: as §1

CP185 = experiment: as above; conditions: P. falciparum in erythrocytes, SYBR Green DNA, 72 h; series mostly up to 28.7 µM
How it was run: as §1

CP191 = experiment: as above; conditions: P. falciparum in erythrocytes, SYBR Green DNA, 72 h; series mostly up to 28.7 µM
How it was run: as §1

CP192 = experiment: as above; conditions: P. falciparum in erythrocytes, SYBR Green DNA, 72 h; series mostly up to 28.7 µM
How it was run: as §1

CP194 = experiment: as above; conditions: P. falciparum in erythrocytes, SYBR Green DNA, 72 h; series mostly up to 28.7 µM
How it was run: as §1

CP201 = experiment: as above; conditions: P. falciparum in erythrocytes, SYBR Green DNA, 72 h; series mostly up to 28.7 µM
How it was run: as §1

CP211 = experiment: as above; conditions: P. falciparum in erythrocytes, SYBR Green DNA, 72 h; series mostly up to 28.7 µM
How it was run: as §1

CP215 = experiment: as above; conditions: P. falciparum in erythrocytes, SYBR Green DNA, 72 h; series mostly up to 28.7 µM
How it was run: as §1

CP217 = experiment: as above; conditions: P. falciparum in erythrocytes, SYBR Green DNA, 72 h; series mostly up to 28.7 µM
How it was run: as §1

CP237 = experiment: as above; conditions: P. falciparum in erythrocytes, SYBR Green DNA, 72 h; series mostly up to 28.7 µM
How it was run: as §1

CP238 = experiment: as above; conditions: P. falciparum in erythrocytes, SYBR Green DNA, 72 h; series mostly up to 28.7 µM
How it was run: as §1

CP247 = experiment: as above; conditions: P. falciparum in erythrocytes, SYBR Green DNA, 72 h; series mostly up to 28.7 µM
How it was run: as §1

7G8 = experiment: as above; conditions: P. falciparum in erythrocytes, SYBR Green DNA, 72 h; series mostly up to 28.7 µM
How it was run: as §1

CP203 = experiment: as above; conditions: P. falciparum in erythrocytes, SYBR Green DNA, 72 h; series mostly up to 28.7 µM
How it was run: as §1
Potency means the concentration at half of the fitted maximal effect.

O=C1CCC(c2ccccc2)(C2CCN(Cc3ccccc3)CC2)C(=O)N1 (stereo not given)
inactive: activity, negative = inhibition ([1]; parasite line A) 7.2% | activity, negative = inhibition ([1]; parasite line B) 9.21% | Potency (3D7) | Potency (AA1029) | Potency (AS120) | Potency (ATS189) | Potency (ATS95) | Potency (C2A) | Potency (CP185) | Potency (CP191) | Potency (CP192) | Potency (CP194) | Potency (CP201) | Potency (CP211) | Potency (CP215) | Potency (CP217) | Potency (CP238) | Potency (CP247)
active: Potency (CP237) 11.2 µM

CCCCCc1ccc(C)cc1O
active: Potency (7G8) 12.6 µM
inactive: activity, negative = inhibition ([1]; parasite line A) -9.62% | Potency (3D7) | Potency (AA1029) | Potency (AS120) | Potency (ATS189) | Potency (ATS95) | Potency (C2A) | Potency (CP185) | Potency (CP191) | Potency (CP192) | Potency (CP194) | Potency (CP201) | Potency (CP203) | Potency (CP211) | Potency (CP215) | Potency (CP217) | Potency (CP237) | Potency (CP238)

CC(C)C1=CC2=CC[C@@H]3[C@](C)(CCC[C@@]3(C)C(=O)O)[C@H]2CC1
inactive: activity, negative = inhibition ([1]; parasite line A) -4.25% | activity, negative = inhibition ([1]; parasite line B) -11.9% | Potency (3D7) | Potency (AA1029) | Potency (AS120) | Potency (ATS189) | Potency (ATS95) | Potency (C2A) | Potency (CP185) | Potency (CP191) | Potency (CP217) | Potency (CP237) | Potency (CP238) | Potency (CP247)

CS(=O)(=O)c1ccc([C@@H](O)[C@@H](COC(=O)CN)NC(=O)C(Cl)Cl)cc1
inactive: activity, negative = inhibition ([1]; parasite line A) -27.9% | activity, negative = inhibition ([1]; parasite line B) -23.7% | Potency (3D7) | Potency (AS120) | Potency (ATS189) | Potency (CP191) | Potency (CP192) | Potency (CP247)

NC(=O)CC[C@@H]1NC(=O)[C@H](Cc2ccccc2)NC(=O)[C@H](Cc2ccc(O)cc2)NC(=O)[C@@H](N)CSSC[C@@H](C(=O)N2CCC[C@H]2C(=O)N[C@@H](CCCN=C(N)N)C(=O)NCC(N)=O)NC(=O)[C@H](CC(N)=O)NC1=O
inactive: activity, negative = inhibition ([1]; parasite line A) 1.66% | activity, negative = inhibition ([1]; parasite line B) -0.62% | Potency (3D7) | Potency (AA1029) | Potency (ATS95) | Potency (C2A) | Potency (CP185) | Potency (CP192) | Potency (CP194) | Potency (CP201) | Potency (CP203) | Potency (CP211) | Potency (CP215) | Potency (CP217) | Potency (CP237) | Potency (CP238) | Potency (CP247)

CC(C)OC(=O)Nc1ccc2nc(-c3cscn3)[nH]c2c1
inactive: activity, negative = inhibition ([1]; parasite line A) 1.15% | activity, negative = inhibition ([1]; parasite line B) -9.28% | Potency (3D7) | Potency (AA1029) | Potency (AS120) | Potency (ATS189) | Potency (ATS95) | Potency (CP185) | Potency (CP191) | Potency (CP192) | Potency (CP194) | Potency (CP201) | Potency (CP203) | Potency (CP211) | Potency (CP215) | Potency (CP217) | Potency (CP237) | Potency (CP238)

CCN(CC)CCOc1ccc2nc(N(C)C)sc2c1
inactive: activity, negative = inhibition ([1]; parasite line A) 2.07% | activity, negative = inhibition ([1]; parasite line B) 4.31% | Potency (7G8) | Potency (AA1029) | Potency (AS120) | Potency (ATS189) | Potency (ATS95) | Potency (C2A) | Potency (CP185) | Potency (CP191) | Potency (CP192) | Potency (CP194) | Potency (CP201) | Potency (CP203) | Potency (CP211) | Potency (CP217) | Potency (CP237) | Potency (CP238) | Potency (CP247)

N=C(N)c1ccc(/C=C/c2ccc(C(=N)N)cc2O)cc1
active: Potency ([1]; parasite line A) 8.91 µM | Potency ([1]; parasite line B) 10 µM | Potency (7G8) 3.98 µM | Potency (AA1029) 10 µM | Potency (AS120) 12.6 µM | Potency (ATS95) 10 µM | Potency (C2A) 3.98 µM | Potency (CP185) 10 µM | Potency (CP191) 1.41 µM | Potency (CP192) 5.36 µM | Potency (CP194) 6.01 µM | Potency (CP201) 12 µM | Potency (CP203) 15.1 µM | Potency (CP215) 5.36 µM | Potency (CP217) 11.2 µM | Potency (CP237) 5.01 µM | Potency (CP238) 10 µM | Potency (CP247) 10 µM

Cc1c(C)c2c(c(C)c1OC(=O)CCC(=O)O)CC[C@@](C)(CCC[C@H](C)CCC[C@H](C)CCCC(C)C)O2
inactive: activity, negative = inhibition ([1]; parasite line A) -10.9% | activity, negative = inhibition ([1]; parasite line B) 4.87% | Potency (AA1029) | Potency (AS120) | Potency (ATS189) | Potency (ATS95) | Potency (C2A) | Potency (CP185) | Potency (CP191) | Potency (CP192) | Potency (CP194) | Potency (CP201) | Potency (CP203) | Potency (CP211) | Potency (CP215) | Potency (CP217) | Potency (CP238) | Potency (CP247)
